Experimental data from the supplement of paper PMC8728848.
This excerpt belongs to a sample that is enriched for the strongest signals.

Experiments:
Test in all cases: glycan array binding signal (z-score within array); higher = stronger binding
Details in all cases: glycan notation: IUPAC condensed, linker removed
[1] = biological target: Fuc(a1-2)Gal(b1-3)GalNAc(a1-3)[Fuc(a1-2)]Gal(b1-4)GlcNAc
How it was run: (§1)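 Columns mapping to the same glycan were averaged after glycan names were converted to IUPAC-condensed notation. The data come from 3228 arrays in the Consortium for Functional Glycomics database, limited to those with an available protein sequence. Binding is reported as a within-array Z-score averaged across arrays of one protein sequence and across linkers.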

[2] = biological target: Fuc(a1-2)Gal(b1-3)GlcNAc(b1-2)Man(a1-3)[Fuc(a1-2)Gal(b1-3)GlcNAc(b1-2)Man(a1-6)]Man(b1-4)GlcNAc(b1-4)GlcNAc
How it was run: as §1

[3] = biological target: Fuc(a1-2)Gal(b1-3)GlcNAc6S
How it was run: as §1

[4] = biological target: Fuc(a1-2)Gal(b1-3)[Fuc(a1-4)]GlcNAc
How it was run: as §1

[5] = biological target: Fuc(a1-2)Gal(b1-3)[Fuc(a1-4)]GlcNAc(b1-3)[Gal(b1-4)GlcNAc(b1-6)]Gal(b1-4)Glc
How it was run: as §1

[6] = biological target: Fuc(a1-2)[Gal(a1-4)]Gal(b1-4)GlcNAc
How it was run: as §1

[7] = biological target: Fuc(a1-2)[GalNAc(a1-3)]Gal(b1-3)GalNAc(a1-3)[Fuc(a1-2)]Gal(b1-4)GlcNAc
How it was run: as §1

[8] = biological target: Fuc(a1-3)[Gal(b1-4)]GlcNAc(b1-2)Man
How it was run: as §1

[9] = biological target: Fuc(a1-3)[Gal(b1-4)]GlcNAc(b1-6)GalNAc
How it was run: as §1

[10] = biological target: Gal(a1-4)Gal(b1-4)GlcNAc(b1-2)Man(a1-3)[Gal(a1-4)Gal(b1-4)GlcNAc(b1-2)Man(a1-6)]Man(b1-4)GlcNAc(b1-4)GlcNAc
How it was run: as §1

[11] = biological target: Gal(a1-4)Gal(b1-4)GlcNAc(b1-3)Gal(b1-4)Glc
How it was run: as §1

[12] = biological target: Gal(b1-3)Gal
How it was run: as §1

[13] = biological target: Gal(b1-3)Gal(b1-4)GlcNAc
How it was run: as §1

[14] = biological target: Gal(b1-3)GalNAc(b1-3)Gal
How it was run: as §1

[15] = biological target: Gal(b1-3)GlcNAc
How it was run: as §1

[16] = biological target: Gal(b1-3)[Neu5Ac(a2-6)]GlcNAc(b1-4)Gal(b1-4)Glc
How it was run: as §1

[17] = biological target: Gal(b1-4)GlcNAc(b1-2)[Gal(b1-4)GlcNAc(b1-4)]Man(a1-3)[Gal(b1-4)GlcNAc(b1-2)Man(a1-6)]Man(b1-4)GlcNAc(b1-4)GlcNAc
How it was run: as §1

[18] = biological target: Gal(b1-4)GlcNAc(b1-3)Gal(b1-4)GlcNAc(b1-2)Man(a1-3)[Gal(b1-4)GlcNAc(b1-3)Gal(b1-4)GlcNAc(b1-2)Man(a1-6)]Man(b1-4)GlcNAc(b1-4)[Fuc(a1-6)]GlcNAc
How it was run: as §1

[19] = biological target: Gal(b1-4)GlcNAc(b1-3)Gal(b1-4)GlcNAc(b1-3)Gal(b1-4)GlcNAc(b1-2)[Gal(b1-4)GlcNAc(b1-3)Gal(b1-4)GlcNAc(b1-3)Gal(b1-4)GlcNAc(b1-6)]Man(a1-6)[Gal(b1-4)GlcNAc(b1-3)Gal(b1-4)GlcNAc(b1-3)Gal(b1-4)GlcNAc(b1-2)Man(a1-3)]Man(b1-4)GlcNAc(b1-4)[Fuc(a1-6)]GlcNAc
How it was run: as §1

[20] = biological target: Gal(b1-4)GlcNAc(b1-3)Gal(b1-4)GlcNAc(b1-3)Gal(b1-4)GlcNAc(b1-3)Gal(b1-4)GlcNAc(b1-3)Gal(b1-4)GlcNAc(b1-2)[Gal(b1-4)GlcNAc(b1-3)Gal(b1-4)GlcNAc(b1-3)Gal(b1-4)GlcNAc(b1-3)Gal(b1-4)GlcNAc(b1-3)Gal(b1-4)GlcNAc(b1-6)]Man(a1-6)[Gal(b1-4)GlcNAc(b1-3)Gal(b1-4)GlcNAc(b1-3)Gal(b1-4)GlcNAc(b1-3)Gal(b1-4)GlcNAc(b1-3)Gal(b1-4)GlcNAc(b1-2)Man(a1-3)]Man(b1-4)GlcNAc(b1-4)[Fuc(a1-6)]GlcNAc
How it was run: as §1

[21] = biological target: Gal(b1-4)GlcNAc(b1-3)Gal(b1-4)GlcNAc(b1-3)[Gal(b1-4)GlcNAc(b1-3)Gal(b1-4)GlcNAc(b1-6)]GalNAc
How it was run: as §1

[22] = biological target: Gal3S(b1-3)GlcNAc
How it was run: as §1

[23] = biological target: Gal3S(b1-4)[Fuc(a1-3)]GlcNAc6S
How it was run: as §1

[24] = biological target: Gal3S6S(b1-4)GlcNAc6S
How it was run: as §1

[25] = biological target: Gal4S6S(b1-4)GlcNAc
How it was run: as §1

[26] = biological target: GalNAc(b1-3)GalNAc
How it was run: as §1

[27] = biological target: GalNAc(b1-6)GalNAc
How it was run: as §1

B1: SJCP1531 (Schistosoma japonicum) (protein)
chain: MFKVRIINLVNISTVLLLINLLQTKSQVNVEQLVTVLEVNIKAQLKNKTTEVLVEWNPLYQDNSMPEYRKLLDETCKLFLPFVNEKVPPSTYGGECTNANFSEAPQDGSYSRVNAELRLIYKYSDNPQIQTDRLQDDLNDREEFITSESSFVAYNPKFTVKIEKLFIPISESQTTPPPTTAKNDASKKDDDDNGGEDSKAPIDTFAMTASGNKGKKDDDDNGGEDSKAPIDTFAMTASGSKDERSTWTIIGIITLVVLIFVVIGGGITVFVKRC
For B1, the “glycan array binding signal (z-score)” value [1] was -0.571, the “glycan array binding signal (z-score)” value [2] was -0.207 and the “glycan array binding signal (z-score)” value [3] was -0.955. The “glycan array binding signal (z-score)” value [4] was 0.144, the “glycan array binding signal (z-score)” value [5] was 0.498 and the “glycan array binding signal (z-score)” value [6] was 0.12. For the same binder, the “glycan array binding signal (z-score)” value [7] was -0.433, the “glycan array binding signal (z-score)” value [8] was 0.026 and the “glycan array binding signal (z-score)” value [9] was 1.34. For the same binder, the “glycan array binding signal (z-score)” value [10] was 2.24, the “glycan array binding signal (z-score)” value [11] was 1.03 and the “glycan array binding signal (z-score)” value [12] was 3.29. For the same binder, the “glycan array binding signal (z-score)” value [13] was 0.064, the “glycan array binding signal (z-score)” value [14] was -0.062 and the “glycan array binding signal (z-score)” value [15] was 0.101. The “glycan array binding signal (z-score)” value [16] was -1.38, the “glycan array binding signal (z-score)” value [17] was 0.725 and the “glycan array binding signal (z-score)” value [18] was 2.21. The “glycan array binding signal (z-score)” value [19] was 2.79, the “glycan array binding signal (z-score)” value [20] was 2.63 and the “glycan array binding signal (z-score)” value [21] was 2.8. The “glycan array binding signal (z-score)” value [22] was 0.215, the “glycan array binding signal (z-score)” value [23] was 1.28 and the “glycan array binding signal (z-score)” value [24] was 3.17. The “glycan array binding signal (z-score)” value [25] was -0.722, the “glycan array binding signal (z-score)” value [26] was 0.218 and the “glycan array binding signal (z-score)” value [27] was 2.81.
